Results reported in publication PMC6451091, “NextPBM: a platform to study cell-specific transcription factor binding and cooperativity”.
Whole data set: some 3,700 sequences, median “z-score” near 4, cut for the highest 2% near 8.4. The full list was thinned out, with the highest values kept by preference.

Experiments:
PU.1 (IVT) [1] = target: PU.1 (IVT) (UniProt P17947 1-270); assay: protein-binding microarray (PBM); 20 mM HEPES pH 7.9, 100 mM NaCl, 1 mM DTT, 0.2 mg/mL BSA, 0.02% Triton X-100, 2% milk, 0.4 mg/mL salmon testes DNA; 1 h; temperature not stated; high values mean tight binding; details: dsDNA, one strand shown
How it was run: (§1)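 Untagged full-length PU.1 was produced by coupled human in vitro transcription/translation and incubated for 1 h on custom double-stranded DNA microarrays in HEPES pH 7.9 containing 100 mM NaCl, 2% milk and salmon testes DNA. Each array carried 20-bp genomic sites and single-nucleotide variants, with 10 probes per site (5 per orientation). Bound protein was detected with anti-PU.1 followed by a fluorescent secondary antibody. Binding values are z-scores calculated from scanned fluorescence after linear-regression normalisation.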

PU.1 (IVT) [2] = target: PU.1 (IVT) (UniProt P17947 1-270); assay: as above; details: dsDNA, one strand shown; remark: listed apart in the source
How it was run: as §1

| Sequence | binding signal (PU.1 (IVT) [1]) [z-score] | binding signal (PU.1 (IVT) [2]) [z-score] |
| --- | --- | --- |
| GCCTAGCACTGATAGAGGAAGTGCAACCAGTGCTAGGTCTTGATTCGCTTGACGCTGCTG | 4.92 | – |
| GCCTAGCACGATAGCAGGAAGTGAAACTAGTGCTAGGTCTTGATTCGCTTGACGCTGCTG | 3.14 | – |
| GCCTAGCACGCAGAGAGGAAGTGTGAATGGTGCTAGGTCTTGATTCGCTTGACGCTGCTG | 3.72 | – |
| GCCTAGCACTGAGAGGAGAAGTGAAACCCGTGCTAGGTCTTGATTCGCTTGACGCTGCTG | – | 1.26 |
| GCCTAGCACATTTCTGGGAAGTGAAACTAGTGCTAGGTCTTGATTCGCTTGACGCTGCTG | 1.93 | – |
| GCCTAGCACATAAAAGGGAAGTGGGGCATGTGCTAGGTCTTGATTCGCTTGACGCTGCTG | 5.38 | – |
| GCCTAGCACAGAAAAAGGAAGTGAGCAAAGTGCTAGGTCTTGATTCGCTTGACGCTGCTG | 5.53 | – |
| GCCTAGCACTTAAAGAGGAAGAGCATCTTGTGCTAGGTCTTGATTCGCTTGACGCTGCTG | 3.21 | – |
| GCCTAGCACTCAAAGAGGAAGTGACATTTGTGCTAGGTCTTGATTCGCTTGACGCTGCTG | – | 7.03 |
| GCCTAGCACGAAAAAGGGAACTGGTTGGGGTGCTAGGTCTTGATTCGCTTGACGCTGCTG | – | 5.22 |
| GCCTAGCACGGAAGAAGGAAGTGGGGGCCGTGCTAGGTCTTGATTCGCTTGACGCTGCTG | – | 3.66 |
| GCCTAGCACAGGAGGAGGAAGTGGGGGGAGTGCTAGGTCTTGATTCGCTTGACGCTGCTG | – | 4.05 |
| GCCTAGCACGATAAGAGGAACTGTAAGCTGTGCTAGGTCTTGATTCGCTTGACGCTGCTG | – | 3.92 |
| GCCTAGCACTGAGAGGAGAAGTGAAATCTGTGCTAGGTCTTGATTCGCTTGACGCTGCTG | 1.39 | – |
| GCCTAGCACCAAATTAGGAACTGATGCGGGTGCTAGGTCTTGATTCGCTTGACGCTGCTG | 2.14 | – |
| GCCTAGCACGCTAAGAGGAAGTCCTCTGTGTGCTAGGTCTTGATTCGCTTGACGCTGCTG | 5.07 | – |
| GCCTAGCACAAAAAAAGGAAGTGAGATAAGTGCTAGGTCTTGATTCGCTTGACGCTGCTG | – | 6.74 |
| GCCTAGCACAAAAAGAGGAAGGGTGGCTGGTGCTAGGTCTTGATTCGCTTGACGCTGCTG | 4.91 | – |
| GCCTAGCACAAAAAAAGGAAGTGCTCAAGGTGCTAGGTCTTGATTCGCTTGACGCTGCTG | 6.42 | – |
| GCCTAGCACAAAAAAAGGAAGTGGTAGCAGTGCTAGGTCTTGATTCGCTTGACGCTGCTG | – | 6.75 |
| GCCTAGCACAAAAGGAGGAAGTGATGATGGTGCTAGGTCTTGATTCGCTTGACGCTGCTG | 6.55 | – |
| GCCTAGCACAAAAAGAGGAAGTGAGATGGGTGCTAGGTCTTGATTCGCTTGACGCTGCTG | – | 8.88 |
| GCCTAGCACAAAAAGCGGAAGTGCAAAAGGTGCTAGGTCTTGATTCGCTTGACGCTGCTG | – | 8.5 |
| GCCTAGCACAAAAAGAGGAAGTGGTACAAGTGCTAGGTCTTGATTCGCTTGACGCTGCTG | – | 8.76 |
| GCCTAGCACAAAAAGAGGAAGGGACCCAAGTGCTAGGTCTTGATTCGCTTGACGCTGCTG | – | 5.29 |
| GCCTAGCACACAAAGGGGAAGTGCTAGGGGTGCTAGGTCTTGATTCGCTTGACGCTGCTG | 6.35 | – |

| Sequence | binding signal (PU.1 (IVT) [1]) [z-score] | binding signal (PU.1 (IVT) [2]) [z-score] |
| --- | --- | --- |
| GCCTAGCACAAGAGGAGGAAGTGAGAGAGGTGCTAGGTCTTGATTCGCTTGACGCTGCTG | – | 4.33 |
| GCCTAGCACAAAAAGAGGAAGTGATGATGGTGCTAGGTCTTGATTCGCTTGACGCTGCTG | – | 9.07 |
| GCCTAGCACGAAAGGAGGAAGTGAAACTGGTGCTAGGTCTTGATTCGCTTGACGCTGCTG | 6.19 | – |
| GCCTAGCACCAAATGAGGAATTGATGCGGGTGCTAGGTCTTGATTCGCTTGACGCTGCTG | 2.8 | – |
| GCCTAGCACCAGAAAAGGAAGTAAGCCACGTGCTAGGTCTTGATTCGCTTGACGCTGCTG | – | 3.98 |
| GCCTAGCACGCAAAGAGGAAGTGACTCAAGTGCTAGGTCTTGATTCGCTTGACGCTGCTG | – | 6.81 |
| GCCTAGCACAAAAGAGGGAAGTGACATTCGTGCTAGGTCTTGATTCGCTTGACGCTGCTG | 5.89 | – |
| GCCTAGCACAAAAAGAGGAAGTACATTAAGTGCTAGGTCTTGATTCGCTTGACGCTGCTG | – | 8.68 |
| GCCTAGCACAAAAAGAGGAAGTGACTTCAGTGCTAGGTCTTGATTCGCTTGACGCTGCTG | – | 8.34 |
| GCCTAGCACAAAAAAAGGAAGTACAGTAAGTGCTAGGTCTTGATTCGCTTGACGCTGCTG | – | 6.54 |
| GCCTAGCACAAAAAGAGGAAGTGACTCACGTGCTAGGTCTTGATTCGCTTGACGCTGCTG | – | 8.49 |
| GCCTAGCACGATTTGAGGAAATGAAACTTGTGCTAGGTCTTGATTCGCTTGACGCTGCTG | 3.79 | – |
| GCCTAGCACAAAAAGGGGAAGTCATCTATGTGCTAGGTCTTGATTCGCTTGACGCTGCTG | – | 8.05 |
| GCCTAGCACAATATGAGGAAGTGCTCTAGGTGCTAGGTCTTGATTCGCTTGACGCTGCTG | 6.67 | – |
| GCCTAGCACTTACACAGGAAGTGCTGGCAGTGCTAGGTCTTGATTCGCTTGACGCTGCTG | 2.14 | – |
| GCCTAGCACACAAAGAGGAAGTCCCATTTGTGCTAGGTCTTGATTCGCTTGACGCTGCTG | – | 7.29 |
| GCCTAGCACAAAAAGAGGAAGAGAAACTTGTGCTAGGTCTTGATTCGCTTGACGCTGCTG | – | 6.04 |
| GCCTAGCACAAAAACAGGAAGTCCTATTCGTGCTAGGTCTTGATTCGCTTGACGCTGCTG | – | 7.91 |
| GCCTAGCACAAAATGAGGAAGTCATTCTTGTGCTAGGTCTTGATTCGCTTGACGCTGCTG | – | 8.35 |
| GCCTAGCACAAAAAGAGGAAGAGGCGCTTGTGCTAGGTCTTGATTCGCTTGACGCTGCTG | – | 5.63 |
| GCCTAGCACAAAAAGAGGAAGTGCTACTTGTGCTAGGTCTTGATTCGCTTGACGCTGCTG | – | 8.88 |
| GCCTAGCACAAAAAGAGGAAGTCCTATTTGTGCTAGGTCTTGATTCGCTTGACGCTGCTG | – | 8.54 |
| GCCTAGCACAAAAAGAGGAAGTCATTCTTGTGCTAGGTCTTGATTCGCTTGACGCTGCTG | – | 8.71 |
| GCCTAGCACAAAAATAGGAAATGAAAGTAGTGCTAGGTCTTGATTCGCTTGACGCTGCTG | 3 | – |
| GCCTAGCACGAAAGAGGGAAGTGGGCATAGTGCTAGGTCTTGATTCGCTTGACGCTGCTG | – | 4.48 |
| GCCTAGCACGCAGGGAGGAAGTGGGGAAGGTGCTAGGTCTTGATTCGCTTGACGCTGCTG | 3.42 | – |
